“And” between values parts separate entries of the source, which are not always exact repeats. Identical values can stand only once. The source made the active and inactive calls. No stated cut-off is given here; in the data, active means inhibition above about 80%; inactive means the rest.
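Further: cells exposed for 96 hours before readout.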

One experiment is described as follows: LFS_MB_1R medulloblastoma cell growth inhibition, synergistic combos for chromothripsis tumors, cisplatin or BGB combos (AID 1671452). Particulars: LFS_MB_1R medulloblastoma cells, measured here: combination with BGB IC40, at 0.05 µM, stronger effect = higher value.
In general, inhibition refers to the change of the read-out against control, counted positive when it falls. For `COc1c(N2CC3CCCNC3C2)c(F)cc2c(=O)c(C(=O)O)cn(C3CC3)c12` (centres undefined), the inhibition was -0.314% and -2.89%.
On the same count and under the same terms, with `Cc1ccc(NC(=O)CCCCCC(=O)Nc2ccccc2N)cc1` the figure was -38%; with `Nc1ccccc1NC(=O)CCCCCCC(=O)Nc1ccccc1`, -18.8% and -20.1%.

Still in this experiment, the particulars now being: LFS_MB_1R medulloblastoma cells, measured here: combination with cisplatin, at 0.5 µM, stronger effect = higher value.
In the case of `COc1c(N2CC3CCCNC3C2)c(F)cc2c(=O)c(C(=O)O)cn(C3CC3)c12` (centres undefined), the inhibition is -10.2% and 25.8%.
With `Cc1ccc(NC(=O)CCCCCC(=O)Nc2ccccc2N)cc1`, the inhibition is -38.7%.
In the case of `Nc1ccccc1NC(=O)CCCCCCC(=O)Nc1ccccc1`, the inhibition is -21.4% and -9.37%.

Staying with this experiment, now noted: LFS_MB_1R medulloblastoma cells, measured here: combination with cisplatin, at 5 µM, stronger effect = higher value.
Take `COc1c(N2CC3CCCNC3C2)c(F)cc2c(=O)c(C(=O)O)cn(C3CC3)c12` (centres undefined): the inhibition is -57.1% and -57%.
For the compound `Cc1ccc(NC(=O)CCCCCC(=O)Nc2ccccc2N)cc1`, the inhibition was 61.4%.
On to `Nc1ccccc1NC(=O)CCCCCCC(=O)Nc1ccccc1`, for which the inhibition is 34.7% and 36.3%.

The nature of the next experiment: HTB85 osteosarcoma cell growth inhibition, synergistic combos for chromothripsis tumors, BGB or cisplatin IC20 combos (AID 1671453).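 Further: 0% = vehicle DMSO and 100% = high DMSO killing control.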 Conditions: HTB85 osteosarcoma cells, drug combinations, at 0.5 µM, stronger effect = higher value.
Turning to `COc1c(N2CC3CCCNC3C2)c(F)cc2c(=O)c(C(=O)O)cn(C3CC3)c12` (centres undefined), the inhibition is -1.92% (inactive) and -17.4% (inactive).
Turning to `Cc1ccc(NC(=O)CCCCCC(=O)Nc2ccccc2N)cc1`, the inhibition is -11.4% (inactive).
Regarding `Nc1ccccc1NC(=O)CCCCCCC(=O)Nc1ccccc1`, the inhibition is 1.45% (inactive) and -7.23% (inactive).

Still in this experiment, the particulars now being: HTB85 osteosarcoma cells, drug combinations, measured here: with BGB IC20, at 0.5 µM, stronger effect = higher value.
For `COc1c(N2CC3CCCNC3C2)c(F)cc2c(=O)c(C(=O)O)cn(C3CC3)c12` (centres undefined), the inhibition is 0.476% and -45.2%.
Take `Cc1ccc(NC(=O)CCCCCC(=O)Nc2ccccc2N)cc1`: the inhibition is 11.7%.
The same measure, in the same setting: the value for `Nc1ccccc1NC(=O)CCCCCCC(=O)Nc1ccccc1` was 2.99% and -6.61%.

Still in this experiment, the particulars now being: HTB85 osteosarcoma cells, drug combinations, measured here: with BGB IC20, at 5 µM, stronger effect = higher value.
Take `COc1c(N2CC3CCCNC3C2)c(F)cc2c(=O)c(C(=O)O)cn(C3CC3)c12` (centres undefined): the inhibition is -14.2% and 1.64%.
Consider `Cc1ccc(NC(=O)CCCCCC(=O)Nc2ccccc2N)cc1`, for which the inhibition amounted to 31.2%.
For the compound `Nc1ccccc1NC(=O)CCCCCCC(=O)Nc1ccccc1`, the inhibition is 19.2% and 7.94%.

The same experiment, now with this note: HTB85 osteosarcoma cells, drug combinations, measured here: with cisplatin IC20, at 0.5 µM, stronger effect = higher value.
With `COc1c(N2CC3CCCNC3C2)c(F)cc2c(=O)c(C(=O)O)cn(C3CC3)c12` (centres undefined), the inhibition is -4.9% and -17.9%.
For the compound `Cc1ccc(NC(=O)CCCCCC(=O)Nc2ccccc2N)cc1`, the inhibition was -26.9%.
On to `Nc1ccccc1NC(=O)CCCCCCC(=O)Nc1ccccc1`, for which the inhibition was -1.97% and -10.6%.

Still in this experiment, the particulars now being: HTB85 osteosarcoma cells, drug combinations, measured here: with cisplatin IC20, at 5 µM, stronger effect = higher value.
With `COc1c(N2CC3CCCNC3C2)c(F)cc2c(=O)c(C(=O)O)cn(C3CC3)c12` (centres undefined), the inhibition was -35.3% and -0.109%.
Regarding `Cc1ccc(NC(=O)CCCCCC(=O)Nc2ccccc2N)cc1`, the inhibition turned out to be 33.8%.
For the compound `Nc1ccccc1NC(=O)CCCCCCC(=O)Nc1ccccc1`, the inhibition is 29.1% and 24.4%.

The values are drawn from PubChem BioAssay.
